# Experimental data from the supplement of paper PMC6555819.
# How the values were obtained:
# Assay in all cases: PBM binding z-score (relative to random genomic background probes); higher = stronger binding; sequences stand for … in GC…GCGATTGACAGCGTAGAATGAAGG
# [1] = test system: RARb homodimer (NR concentration 270 nM)
# Method in brief: (§1)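 Binding z-scores were set against random background probes. The data came from custom Agilent 4×180K protein-binding microarrays carrying double-stranded probes with 34-nt variable regions, incubated 1 h with ligand-free nuclear receptor dimers. Partner-specific antibodies detected binding, and scanned fluorescence was regression-normalized.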
# [2] = test system: RARg:RXRa (NR concentration 270 nM, RXRa partner concentration 90 nM)
# Method in brief: as §1
# [3] = test system: RARg homodimer (NR concentration 270 nM)
# Method in brief: as §1
# [4] = test system: RXRa DBDmut IVT, anti-RXR (DBD mutation: RXRa K156A/R161A, NR concentration 90 nM)
# Method in brief: as §1
# [5] = test system: RXRa homodimer (NR concentration 180 nM)
# Method in brief: as §1
# [6] = test system: THRa:RXRa (NR concentration 90 nM, RXRa partner concentration 90 nM)
# Method in brief: as §1
# [7] = test system: THRa homodimer (NR concentration 90 nM)
# Method in brief: as §1
# [8] = test system: VDR homodimer (NR concentration 270 nM)
# Method in brief: as §1
Sequence,PBM binding z-score [1],PBM binding z-score [2],PBM binding z-score [3],PBM binding z-score [4],PBM binding z-score [5],PBM binding z-score [6],PBM binding z-score [7],PBM binding z-score [8]
CCGAGTTGGTTACGAGGGGGCATTCAGTGCGAAT,1.81,1.91,1.44,2.58,1.02,2.46,0.911,4.2
GTACCAAGGTGAATAGGTCGTTGATGAGTAGGCG,1.89,2.73,1.44,0.0133,1.92,1.79,0.526,0.496
CAAAGTAGGTCACCGGAAGGTCAAAGTCCGCATG,5.78,8.47,7.72,1.72,7.28,4.35,2.03,3.66
GATCCAGGGTCAGCTAGAGGCCAGAGTATGGAAA,3.27,6.7,4.6,0.756,4.34,3.09,-0.172,0.674
GATAAAGGGTCAGCTAGAGGCCAGAGTATGGAAA,4.46,7.34,6.77,1.54,5.05,3.06,-0.108,0.772
CGAACTAGGTCAATGGACAGTGAAAGGCGACGTA,2.45,3.17,4.17,1.14,2.14,1.93,-0.00999,0.0508
CGAACTAGGTCTCCAGGACAGTGAAGAGGTTGGA,-0.111,-0.0715,0.188,-0.342,-0.062,1.11,0.505,-0.34
CGTCCAAGGTCAGAGAGGTCAGTGTATGCCGAGT,5.2,6.1,6.77,3.28,5.29,4.14,3,5.78
ATATGTAGGTTAAGGTCATTCAGAAAGTAGGGAA,4.18,4.81,4.96,2.75,4.96,4.41,4.8,4.05
CGAACTAGGTCCTTGACAGGACAGTGAATAGTAA,-0.115,0.0551,-0.0699,0.0443,-0.00915,0.388,-0.275,-0.117
CGAACTAGGTCACCAGGACACTGAAGAGGTTGGA,3.48,4.62,5.4,1.56,3.65,3.83,2.39,0.607
CCTACTGGGCCAAAGGTCATAGATTCCAATGCTC,4.32,5.69,4.78,1.1,6.28,3.22,0.866,2.27
CGAACTAGGTAACCAGGACAGTGAAGAGGTTGGA,0.378,0.0852,0.279,-0.359,0.345,1.37,0.609,-0.193
ATCCAAAGGTCGAGGTGAGTATAGAGAAAGGGAA,3.21,4.69,4.83,1.19,5.1,3.07,1.07,1.09
TCGAGTAGGTTACGGGGGCATTAAGGGATGAAGA,1.91,3.09,2.32,1.61,2.56,2.83,0.949,2.81
CTAGGTAGGTTAAGGGGGTCATTCAGTTTGAAAG,3.87,4.95,3.79,1.97,5.77,3.78,2.19,5.84
CGAACTAGGTCACGAGGACAGTGAAGAGGTTGGA,3.75,4.91,5.66,1.48,3.85,3.84,2.61,0.957
TCTCGGAGGACACGAAAGGGCAGAGCTCGACATC,2.21,1.52,2.06,0.584,0.474,1.76,0.0765,-0.17
CGAACTAGGTCACCATGACAGTGAAGAGGTTGGA,3.31,4.27,5.26,1.18,3.17,2.99,1.41,0.264

Sequence,PBM binding z-score [1],PBM binding z-score [2],PBM binding z-score [3],PBM binding z-score [4],PBM binding z-score [5],PBM binding z-score [6],PBM binding z-score [7],PBM binding z-score [8]
CTCGAAAGGTCGGTTGAGGTGAGTAAACGGATAA,2.42,2.86,2.8,0.85,2.46,4.97,1.19,0.238
CGTCAAAGTTCAAGGTAAAGTAACAGAAAGCAGC,3.36,5.19,6.06,4.04,4.17,2.5,0.503,2.89
ACTCGGGGGACAAAGGTCAGAGCTACGCCAGTGA,4.56,7.2,6.12,2.06,6.34,3.82,1.07,1.81
CGTCCAAGGTCAGCAGGTCAGAGAAAGCGACGTG,4.32,6.59,6.67,2.55,5.72,3.92,2.42,1.83
GCTTACGGGTCAAAGGTTATAGTATGAATAGAAT,3.5,6.8,4.72,2.7,9.39,3.99,0.429,1.88
ATATGTAGGTCAGGGTCATTCAGAAAGTAGGGAA,4.5,5.21,5.33,2.58,5.76,4,2.37,4.27
CTATGTAGTTTAAGGGGGTCATTCAGTTTGAAAG,3.89,4.53,3.58,3.27,5.05,3.79,2.91,7.03
CGAACTAGGTCAAAGGACAGAGAAAGGCGACGTA,2.7,4.29,4.46,1.73,3.38,2.44,0.0564,0.391
ATATGTAGGTCATCGGGTCATTCAGTTTGCGCAT,4.63,6.21,5.6,2.92,6.72,4.16,3,5.1
GATACAAGGTCAGCTAGAGGCCAGAGTATGGAAA,3.93,6.83,6.32,2.06,4.28,3.44,1.18,1.09
CTCGAAAGGTCGTCCTCAGGTGAGTATACCAAAC,3,5.29,4.2,2.35,4.82,4.13,1.94,1.84
TCTAGTTCGTCACGGAGGTCACACACGACGGGTA,4.28,4.52,4.04,2.51,4.68,3.67,2.73,3.58
CGTGCAAGGTCAGAGAGGTCAGTGAATGCCGAGT,5.37,6.33,7.25,3.07,5.82,4.31,2.54,5.99
CCTTACGGTTCACTGACAGGTTATAGCATTTGGA,1.26,3.49,0.922,3.31,2.05,1.53,0.708,2.95
TAGCCTAGGTCCTTCAGGGGCCAGTATAGAAAGC,0.357,0.825,0.108,-1.03,-0.259,0.402,-0.799,-0.422
CCTAGTTGGTCAGGAGGTCCCACACCGGATATGA,0.775,0.48,0.629,-0.686,0.0541,-0.131,0.411,0.335
CGAACTAGGTCAGAACAGTACAGTGAAGGATGAT,1.96,2.46,3.33,0.94,1.27,1.83,0.222,0.229
ATATGCAGGTTAGGGTCATTCAGAAAGTAGGGAA,3.2,4,3.17,2.15,5.23,3.89,2.86,3.64
CGGACTAGGTCAAAGGACAGTGAAAGGCGACGTA,2.91,3.97,4.51,1.33,3.02,2.57,0.589,0.288

Sequence,PBM binding z-score [1],PBM binding z-score [2],PBM binding z-score [3],PBM binding z-score [4],PBM binding z-score [5],PBM binding z-score [6],PBM binding z-score [7],PBM binding z-score [8]
CGAACTAGGTCAGAACAGGACATTGAAGGATGAT,2.12,2.57,3.4,0.96,1.41,3.72,0.36,0.369
AAATGTAGGTTAAGGGTCATTCAGGTTGGTTCGC,3.78,4.73,3.54,2.32,5.91,3.57,1.64,4.26
CCTACTGGGCCAAAAATGTCATTGATGCCGATAA,-0.0192,-0.247,0.087,-0.297,-0.234,-0.288,-0.816,-0.383
CTTACTGGGCCAAAGGTCATTGATTCCAATGCTC,4.58,5.97,4.91,1.99,6.68,3.36,0.898,2.79
ATATGTAGGTTAGGGTCATTGAGAAAGTAGGGAA,3.51,4.09,3.1,2.32,5.3,4.13,3.44,3.55
CTCGAAAGGTCGTGGTCAGGTGAGTATACCAAAC,3.25,5.58,4.34,1.88,5.4,4.01,0.825,1.13
CCGAGTAGGTTACAAGGGGGCATTCAGTGCGAAT,2.41,2.84,2.42,1.47,2.1,3.61,0.507,3.51
ATATGTAGGTTCCATCCGGGTCATTCAGGCTATG,2.11,1.65,1.19,0.91,2.18,3.44,2.32,2.91
CTATGTAGGTTAAGGGGGTCATTAAGTTTGAAAG,3.65,4.97,3.44,2.43,5.43,3.79,2.03,6.07
AGTCGGAGGACAAAGGTCAGAGCTACGCCAGTGA,4.3,6.16,5.52,0.767,5.6,3.63,0.663,1.37
AGTCAAAGTTCACGACGAGGTAACGTAAAGCACG,4.35,6.88,6.88,4.21,5.95,4.41,1.36,3.96
ACTAACAGGCCAAGGGTCACTCAAGATTAGTCCG,4.08,4.46,4.16,1.23,4.7,2.9,0.619,1.46
TCATATAGGTAATAGGTGAAAGTCGGTGTGGTAA,0.632,0.482,0.284,1.59,1.53,0.534,0.384,0.435
TCTGCTAGGTCAACGATGGTCAGCGAATCTGCTA,3.42,4.03,4.75,0.927,2.57,3.15,0.707,-0.22
CAAACTAGGTCAAGGGGTCAAAGTCCGCTTCCCG,5.65,8,7.19,2.98,8.47,4.64,2.49,4.55
CGAACTAGGTAAAAGGACAGTGAAAGGCGACGTA,1.17,0.486,0.964,-0.478,0.114,0.444,-0.377,-0.349
ACTAGGAGGACAAAGGTCAGAGCTACGCCAGTGA,4.5,6.01,5.64,0.898,5.85,3.37,0.874,0.936
CGAACTAGGTCAAAGTACAGTGAAAGGCGACGTA,2.8,4.13,4.62,2,3.1,2.57,0.294,0.766
